About 83,000 compounds went through this panel and 20% of them were active in at least one assay; those are over-represented in the sample as a whole.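 48-hour exposure, single concentration, 96-well plates; percent growth endpoint where 0 means no net growth. Active: below 10.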 A number with no mark means an inactive call. Active and inactive are the calls of the source.
Columns and labels:
Experiment in all cases: NCI-60 one-dose screen, 48 h (100 = growth as untreated, 0 = no growth, -100 = all killed)
Details in all cases: 10 µM unless noted
[1] = system: SR leukemia
[2] = system: RPMI-8226 leukemia
[3] = system: OVCAR-8 ovarian
[4] = system: OVCAR-5 ovarian
[5] = system: OVCAR-4 ovarian
[6] = system: SK-OV-3 ovarian
[7] = system: IGROV1 ovarian
[8] = system: OVCAR-3 ovarian
[9] = system: HS 578T breast
[10] = system: NCI/ADR-RES ovarian

SMILES | growth [1] | growth [2] | growth [3] | growth [4] | growth [5] | growth [6] | growth [7] | growth [8] | growth [9] | growth [10]
CS(=O)(=O)Nc1cc(-c2ccc3ncnc(Nc4ccc(OCc5cccnc5)c(Cl)c4)c3c2)cnc1Cl | -60.1% (active) | -2.42% (active) | 8.77% (active) | 12.1% | 28.9% | -14.9% (active) | -56.8% (active) | -40.7% (active) | -25.3% (active) | 70.5%
N#Cc1cc(-c2ccnc(Nc3ccc(N4CCN(C5COC5)CC4)cc3)n2)ccc1N1CCCC1 | 23% | 36.6% | 79.5% | 93.5% | 43.9% | 52.8% | 55.3% | 94.5% | 21.6% | 92.2%
CC(=O)Nc1ccc(S(=O)(=O)Nc2ccc(-c3ccc4c(c3)NC(=O)/C4=C\c3ccc[nH]3)cc2)cc1 | 34.7% | 78.3% | 98% | 79.5% | 67.8% | 104% | 81.2% | 141% | 98.6% | 107%
O=Cc1cncc(-c2ccc3ncnc(N4CCc5cc(F)c(Cl)cc54)c3c2)c1 | -4.69% (active) | 15.4% | 39.8% | 27.6% | 43.4% | 4.6% (active) | -41.2% (active) | 25.2% | -17.9% (active) | 34.8%
Cn1cc(-c2cc(N)n3nc(-c4c[nH]c5ccccc45)cc3n2)c2cc(Cl)ccc21 | 20% | -7.08% (active) | -63.7% (active) | -65.9% (active) | -29.3% (active) | -61.4% (active) | -65.5% (active) | -52.5% (active) | -21.2% (active) | -12.8% (active)
COC(=O)c1c(C(=O)OC)c2c3ccccc3c3ccccc3n2c1C(=O)C(F)(F)F | 81.8% | 97.6% | 99.6% | 99.2% | 94.7% | 107% | 82.9% | 112% | 99.2% | 93.7%
COc1ccc2[nH]cc(-c3cc4nc(-c5cn(C)c6ncc(Br)cc56)cc(N)n4n3)c2c1 | -16.1% (active) | -6.2% (active) | -55.2% (active) | -83.6% (active) | -36.5% (active) | -42.6% (active) | -77.3% (active) | -67.3% (active) | -27.8% (active) | -44.8% (active)
COc1ccc2[nH]c(O)c(N=Nc3nc(-c4ccccc4)cs3)c2c1 | 27% | 58.6% | 6.68% (active) | 53.2% | -7.14% (active) | -17.4% (active) | 36.1% | -2.28% (active) | 41.6% | 3.46% (active)
c1n[nH]cc1-c1nc2ccc3cn[nH]c3c2c2c1CCCC2 | 74.5% | 85.3% | 89.2% | 89.9% | 96.1% | 96.8% | 66.5% | 109% | 53% | 88.7%
O=C(N/N=C/c1ccc(Cl)o1)c1[nH]c2ccc(Br)cc2c1-c1ccccc1 | 7.2% (active) | 1.15% (active) | -56.7% (active) | -24.9% (active) | -22.3% (active) | 4.66% (active) | 5.37% (active) | -11.3% (active) | 3.22% (active) | -79% (active)
NS(=O)(=O)c1ccc(Nc2nc(SCC(=O)c3ccc(F)cc3)nc3ccccc23)cc1 | 19.6% | 30.6% | 52.9% | 78.1% | 37.3% | 67.3% | 46.4% | 47.1% | 53.1% | 28.7%
Clc1ccccc1Nc1nnc(-c2c[nH]c3ccccc23)o1 | 15.7% | 4.23% (active) | 13.4% | 29.8% | 73.2% | 22.1% | 19.4% | 9.25% (active) | 18.2% | -18.8% (active)
C=CCSc1nnc(-c2ccc(-c3nc4ccccc4[nH]3)cc2)o1 | 81% | 34.9% | 55.9% | 105% | 46.1% | 96.1% | 101% | 91.5% | 79% | 61.1%
